An excerpt weighted towards active compounds, which were near 1.9% of everything screened.
ClpP mod – qHTS Assay for Activators of ClpP | purified B. subtilis ClpP, FRET peptide cleavage, 20 min | 1.9% of 340,000 active | ATP-dependent Clp protease proteolytic subunit (Bacillus subtilis (strain 168)), P80244 | Potency, µM (series often up to 57.5 µM), inactives show at the top dose activity change, negative = active | AID 651965, 2013; active = well fitted falling curve with a large enough effect; inconclusive = small, poorly fitted or top-dose-only effect; inactive = no such curve, though single readings can be large or run the other way; also: potency is read from the fitted curve at half-maximal effect; the source files actives as falling curves though it sought activators and does not explain the sign; nearly all actives have a fitted effect of over 65% in size
Target sequence (P80244 whole entry, looked up): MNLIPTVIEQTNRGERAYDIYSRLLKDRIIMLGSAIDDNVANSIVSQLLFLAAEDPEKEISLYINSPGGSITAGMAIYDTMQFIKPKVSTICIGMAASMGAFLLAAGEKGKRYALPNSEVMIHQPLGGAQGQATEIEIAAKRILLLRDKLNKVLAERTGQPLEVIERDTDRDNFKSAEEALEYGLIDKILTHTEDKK
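ClpP 10 microg/mL final, pH 8 Tris/KCl buffer with BSA, glycerol, Tween-20; compound pinned in; FRET-FV substrate; RT 20 min; Ex320/Em430; ΔFRET vs ADEP 5.8 microM, DMSO, no enzyme.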
CXXC DNA block – blocks binding of human MLL CXXC domain to DNA. MLL-CXXC / FITC-HOXA9 DNA fluorescence polarization. Potency, µM (doses to about 115 µM), without a hit: at the top dose activity change, negative = inhibition, usual class: inhibitors. 0.037% of 290,000 active; active = well fitted inhibition curve with a large enough effect in the polarisation, with a control signal flat, not every such curve was filed as active; inconclusive = small, poorly fitted or top-dose-only effect, or effect the other way, or a change in a side signal; inactive = no such curve, though single readings can be large or run the other way; the % refers to the polarisation; also: potency is read from the fitted curve at half-maximal effect
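Purified MLL-CXXC (added from a 7 uM solution) was preincubated 5 min at ambient with pinned compounds in 50 mM Tris-HCl pH 7.5, 50 mM NaCl, 1 mM DTT, 0.05% BSA. Fluorescein-labeled HOX-A9 DNA (50 nM solution) followed, 30 min, then polarization read.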
Menin MLL FP TR – inhibitors of human menin-MLL interaction, mutant MLL peptide; O00255; Menin + Texas Red MLL mutant peptide, fluorescence polarization; Potency, µM (highest dose often 61.6 µM), for the others: at the top dose FP activity change, negative = inhibition, usual class: inhibitors; 0.23% of 270,000 active; AID 1768; active = well fitted inhibition curve with a large enough effect in the polarisation, with a control signal flat, not every such curve was filed as active; inconclusive = small, poorly fitted or top-dose-only effect, or effect the other way, or a change in a side signal; inactive = no such curve, though single readings can be large or run the other way; the % refers to the polarisation; also: potency is read from the fitted curve at half-maximal effect; % of control where 0% means no effect
Epigenetic reg – epigenetic control regulation, reporter derepression; Potency, µM (titrated, usually from 53.9 µM), for inactives: top-dose GFP activation, hits mostly activators; 0.2% of 280,000 active; murine LDR cells, GFP reporter derepression, 30 h; active = well fitted activation curve with a large enough effect; inconclusive = small, poorly fitted or top-dose-only effect; also: potency is read from the fitted curve at half-maximal effect; % of control where 0% means no effect; nearly all actives have a fitted effect of over 60% in size
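GFP-positive cell count by laser-scanning cytometry (objects 20–120 um) after 30 h, 37 C compound exposure of murine LDR cells; reporter is CMV-GFP integrated at a silenced locus, inducible by HDAC or DNMT inhibitors.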
Menin-MLL FL inh – inhibitors of human menin-MLL interaction, wild-type MLL peptide | Fluorescence polarization, fluorescein-MLL peptide displacement from menin | FP activity change, % at 61.4 µM | 290,000 tested, under 10 active; active = well fitted curve in the direction sought with a large enough effect in the polarisation, not every such curve was filed as active; inconclusive = small, poorly fitted or top-dose-only effect, or effect the other way, or a change in a side signal; inactive = no such curve, though single readings can be large or run the other way; the % refers to the polarisation; also: % of control where 0% means no effect
PINK1 expr mod – modulators of PINK1 expression; PINK1 immunofluorescence, high-content cytometry, 24 h; Potency, µM (doses to about 76.6 µM), inactives show top-dose activation (PINK1 increase), actives largely listed as activators; 0.2% of 410,000 active; AID 624263; active = well fitted activation curve with a large enough effect; inconclusive = small, poorly fitted or top-dose-only effect; cell line not stated here; also: potency is read from the fitted curve at half-maximal effect; % of control where 0% means no effect; nearly all actives have a fitted effect of over 65% in size
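Stable cell line, 250 cells/well, 12 h attachment; compounds pinned at 5 concentrations, 24 h; CCCP control. Fixed with nuclear dye, primary antibodies 12 h at 10 degrees C, secondary plus cell stain; laser-scanning cytometer read.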
Starred values were filed as active, the others as inactive; ? = inconclusive; / = no result given; [ ] = another dose, or the depositor's remark.

SMILES	ClpP mod	CXXC DNA block	Menin MLL FP TR	Epigenetic reg	Menin-MLL FL inh	PINK1 expr mod
O=C(CSc1ccc(-c2nc3ccccc3[nH]2)cn1)Nc1ccc(S(=O)(=O)N2CCCC2)cc1	20µM*	6.1%	?	0.0%	-1.4	-3.7%
CCCSc1nc(-c2ccccc2)cc(C(F)(F)F)c1C#N	?	-2.4%	-2.4%	-1.1%	1.0	1.5%[38.3 µM]
O=C1Nc2ccccc2N(O)N1c1ccc(Cl)cc1	/	3.9%	-7.0%	-4.2%	0.0	1.6%
CC(C)Cn1cc(C(=O)N2CCC(C)CC2)c2c3ccccc3n(C)c2c1=O	/	5.1%	?	-2.8%	-0.3	0.9%
CCOc1ccccc1N1CCN(Cc2ccco2)CC1	-0.4%	1.4%	-11.7%	0.0%	0.9	1.6%[38.3 µM]
CC=Cc1cc2c(c(=O)o1)C(=O)C(O)C(C)O2 (stereo unspecified)	12.6µM*	/	/	/	/	22.9%
COc1cc(/C=C2\C(=O)N(c3cccc(C(=O)O)c3)N=C2C)ccc1OCc1ccccc1	-0.5%	/	/	/	/	4.4%
COC(=O)c1c(NC(=O)Cn2cc([N+](=O)[O-])cn2)sc2c1CCC2	12.6µM*	11.8%	0.0%	-1.1%	-1.0	5.9%
Cc1cc(Nc2ccc(C)c(Cl)c2)n2nc(-c3ccccc3)nc2n1	4.3%	/	/	11.2µM*	/	?
Cc1cc(CNC(=O)c2cnn(-c3nccc(-c4cc(C)sc4C)n3)c2C2CC2)on1	/	/	/	/	/	0.4%
CCn1c(/C=N/n2cnnc2)nc2ccccc21	28.2µM*	5.5%	-3.5%[11.7 µM]	1.7%	-1.3	0.0%[38.3 µM]
O=C(NN=Cc1ccc(N2CCOCC2)s1)c1ccc([N+](=O)[O-])cc1	0.1%	/	/	/	/	15.8µM*
Fc1cccc(NC(=S)NC2CCCCCCC2)c1	-2.4%	-6.7%	/	/	/	15.8µM*
CO[C@H]1/C=C/O[C@@]2(C)Oc3c(C)c(O)c4c(O)c(c(/C=N\N5CCN(C6CCCC6)CC5)c(O)c4c3C2=O)NC(=O)/C(C)=C\C=C\[C@H](C)[C@H](O)[C@@H](C)[C@@H](O)[C@@H](C)[C@H](OC(C)=O)[C@@H]1C	/	-2.6%	?	/	3.3	/
CC(C)Cc1nc2oc3c(=O)[nH]cnc3c2c2c1CCC2	11.2µM*	-10.5%	-4.2%	-5.8%	-0.7	-1.2%
C=CCN(c1ccccc1)S(=O)(=O)c1cccc(C(=O)N2CCCC2)c1	1.1%	/	/	/	/	4.5%
COc1cccc(-c2cc(C(F)(F)F)nc(-n3cc(Cl)cn3)n2)c1	31.6µM*	-4.8%	1.7%	-1.0%	5.4	-3.3%
CCOc1ccc(CCNC(=O)c2[nH]c3cc(OC)ccc3c2Sc2ccccc2)cc1OCC	22.4µM*	/	/	-1.9%	/	6.0%
COc1ccccc1-c1ccc(C(=O)NCCN2CCOCC2)c(N2CCN(c3ccccc3F)CC2)n1	/	/	/	/	/	1.4%
COc1ccc(-c2c(C#Cc3ccc(N(C)C)cc3)c3ccccc3n2C)cc1	58.7%	/	/	/	/	17.8µM*
c1cncc(-c2noc(-c3cccc4ccccc34)n2)c1	35.5µM*	1.1%	0.5%	-1.7%	2.6	-2.1%[38.3 µM]
O=C1c2ccccc2NC(c2ccc(OCc3ccccc3)c(OCc3ccccc3)c2)N1Cc1ccco1 (stereo unspecified)	4.3%	/	/	/	/	1.8%
O=C(c1coc(=O)c(Br)c1)N1CCCc2ccccc21	12.6µM*	-1.4%	30.6%	-7.7%	?	3.6%
N#C/C(=N/Nc1ccc(OC(F)(F)F)cc1)C(N)=S	0.2%	-3.4%	/	-1.3%	1.9	14.1µM*
COc1cc(CNc2ncnc3c2[nH]c2ccc(C)cc23)cc(OC)c1	3.6%	14.6%	/	-1.0%	2.5	?
CCCN1CNc2c(c(=O)[nH]c(=S)n2CCCc2ccccc2)C1	-3.7%	/	/	/	/	0.2%
CCOc1ccc(CNC(=O)CCS(=O)(=O)Cc2ccc(C)cc2)cc1OC	25.1µM*	-2.8%	16.5%	0.0%	-1.1	1.8%
CC1CCN(c2ccc(C(=O)O)cc2NS(=O)(=O)c2ccc(Br)cc2)CC1	20µM*	0.0%	11.2%	0.2%	-1.7	-0.9%
